Screens from PubChem BioAssay.
p53 reactivation: mutant p53 re-activation in reporter cells. H1299 p53-A138V BP100-luciferase reporter, luminescence, 24 h. Potency, µM (top dose mostly 92.2 µM), for inactives: top-dose activity change, positive = activation, usual class: activators. 0.063% of 320,000 active. AID 504706; also: % of control where 0% means no effect; nearly all actives have a fitted effect of over 45% in size
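p53-null H1299 cells stably carrying temperature-sensitive p53-A138V and a BP100-luciferase reporter were pinned with compounds (4-point, 1:5 series) and held 24 hrs at 37 deg C. Luminescence was read 10 min after detection reagent.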
NPC1 prom act: activators of NPC1 promoter; 2.4% of 320,000 active; Potency, µM (top dose mostly 9.22 µM), for the others: at the top dose activation, most hits filed as activators; Huh7 NPC1 promoter luciferase reporter, 24 h; AID 485313; also: % of control where 0% means no effect; nearly all actives have a fitted effect of over 60% in size
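Stably transfected Huh7 (NPC1 promoter→luciferase), 1500 cells/well in Opti-MEM + 10% FBS, 2 h settle, then compound 24 h at 37 °C. Luminescence after 10 min with Amplite reagent.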
Rab9 promoter act: activators of Rab9 promoter | Huh7 Rab9 promoter-luciferase reporter, luminescence, 24 h | 2.8% of 320,000 active | Potency, µM (top dose mostly 9.22 µM), without a hit: top-dose activation, negative = inhibition, hits mostly activators | AID 485297; also: % of control where 0% means no effect; nearly all actives have a fitted effect of over 60% in size
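Huh7 cells stably carrying Rab9 promoter–luciferase reporter, plated 1500 cells/well, compound added after 2 h and incubated 24 h at 37 °C; luciferase luminescence then read after 10 min with detection reagent.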
SMN2 splice enh: SMN2 splice variant enhancement; HEK293 SMN2-luciferase splicing reporter, luminescence, 30-36 h; Potency, µM (series often up to 46.1 µM), without a hit: at the highest dose activity change, positive = activation, actives largely listed as activators; 2.8% of 210,000 active; AID 1458; also: % of control where 0% means no effect; nearly all actives have a fitted effect of over 55% in size
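qHTS luciferase splicing reporter: luminescence rises when SMN2 exon 7 is included in transfected HEK293 cells. Compound exposure lasted 30-36 h at 37C, with 4.5 mM final sodium butyrate as control, followed by a ONE-Glo read.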
ELG1 genotox: induces genotoxicity in HEK293T cells with luciferase-tagged ELG1; HEK293T ELG1-luciferase reporter, luminescence, 16 h; Potency, µM (series often up to 46 µM), inactives show at the top dose activity change, positive = activation, actives largely listed as activators; 1.3% of 330,000 active; AID 504466; also: % of control where 0% means no effect; nearly all actives have a fitted effect of over 60% in size
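Quantitative HTS format in 1536-well plates. HEK293T ELG1-luciferase reporter cells receive test compound and are incubated 16 hr at 37 °C, 5% CO2; ONE-Glo added, 30 min room temperature, then luminescence read.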
FLuc counter: firefly luciferase modulation, counter-screen for miR-21 project | AID 588342 | P08659 | purified FLuc, Km substrates, luminescence inhibition | 6.9% of 360,000 active | Potency, µM (top dose mostly 57.5 µM), inactives show at the top dose activity change, negative = inhibition, actives largely listed as inhibitors;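 also: plate controls were vehicle for no effect and reference inhibitor for full effect; nearly all actives have a fitted effect of over 55% in size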
Target sequence (P08659 whole entry, looked up): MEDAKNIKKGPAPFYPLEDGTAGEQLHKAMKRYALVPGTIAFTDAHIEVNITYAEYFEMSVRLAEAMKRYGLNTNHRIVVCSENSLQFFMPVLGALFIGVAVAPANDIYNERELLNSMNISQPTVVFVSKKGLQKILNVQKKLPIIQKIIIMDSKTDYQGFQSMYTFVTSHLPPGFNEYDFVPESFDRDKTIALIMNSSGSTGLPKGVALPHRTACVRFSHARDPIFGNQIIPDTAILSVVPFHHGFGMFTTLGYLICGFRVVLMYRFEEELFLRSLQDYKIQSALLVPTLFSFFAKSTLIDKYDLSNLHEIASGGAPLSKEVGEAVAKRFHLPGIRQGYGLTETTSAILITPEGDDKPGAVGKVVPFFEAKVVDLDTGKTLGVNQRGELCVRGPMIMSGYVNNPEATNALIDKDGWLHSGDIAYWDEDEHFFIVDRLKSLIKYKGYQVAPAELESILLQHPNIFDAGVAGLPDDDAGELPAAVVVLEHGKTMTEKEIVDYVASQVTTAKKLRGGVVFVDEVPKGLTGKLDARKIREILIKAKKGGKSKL
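Purified P. pyralis luciferase (10nM final) with 10uM D-luciferin and 10uM ATP (Km levels) in 50mM Tris acetate pH 7.5, 10mM Mg acetate, 0.01% Tween-20, 0.05% BSA; qHTS 6-point titration, ~60 µM downward; luminescence read.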
An asterisk follows results filed as active; ? = inconclusive; · = no result given; [ ] = remark or other dose. Sampled rows, rich in hits. Any-hit rate of the full collection: about 7.3%. Calls follow the shape of the dose curve; as a rule, active = well fitted curve in the direction sought with a large enough effect; inconclusive = small, poorly fitted or top-dose-only effect, or another doubt; inactive = no such curve, though single readings can be large; an effect the other way counts as inactive or inconclusive. Potency is read from the fitted curve at half-maximal effect.

SMILES	p53 reactivation	NPC1 prom act	Rab9 promoter act	SMN2 splice enh	ELG1 genotox	FLuc counter
c1ccc(-n2cnc3cc(NCc4ccncc4)ccc32)cc1	5%	22%	?	-96%	1%	24µM*
Cc1ccc(NCCC(=O)c2cccs2)cc1	-12%	?	2.8µM*	23%	?	21µM*
Cc1ccc(C(=O)N/C(=C/c2ccco2)C(=O)OCN2C(=O)c3ccccc3C2=O)cc1	-6%	-2%	-3%	-1%[1.84 µM]	2%	11µM*
O=[N+]([O-])c1cccc(/C=N\Nc2ccc3ccccc3n2)c1O	·	·	·	-11%[9.22 µM]	·	·
CC(C)(C)OC(=O)N1CCC(c2c(C(=O)NCc3ccco3)cnn2-c2ccccc2)CC1	·	·	·	·	·	-5%
CC(=O)c1ccc2noc(-c3ccccc3)c2c1	3%	-4%	0%	·	3%	?
COc1ccc2c(Cl)c(C(N)=O)sc2c1	13%	13%	21%	16%	-3%	15µM*
CCOc1cccc(C(=O)NC(=S)Nc2cccnc2)c1	27%	18%	22%	17%	8%	?
CCOC(=O)CC(=O)CSc1ncnc2c1nnn2-c1ccc(F)cc1	-3%	-1%	5%	-8%	0%	?
Cc1sc(NC(=O)C2CCCCC2C(=O)O)c(C(N)=O)c1-c1ccccc1 (stereo unspecified)	6%	1.6µM*	3.5µM*	-24%	?	3.4µM*
CCN=C1S/C(=C\c2ccc(OC)c(OCC)c2)C(=O)N1CC	-3%	0%	-6%	0%	0%	4%
O=C(/C=C/c1ccccc1)Nc1cccnc1Cl	24%	2.2µM*	2.2µM*	·	18µM*	12µM*
COc1ccc(-n2nc3cc(C)c(N)c(Br)c3n2)cc1	21%	2.8µM*	1.3µM*	7.9µM*	7.3µM*	1.1µM*
O=[N+]([O-])c1ccc(Cl)c(S(=O)(=O)Nc2ccc(-c3ccc(N4CCOCC4)nn3)cc2)c1	7%	7%	-2%	·	6%	15µM*
Cc1ccc(-n2c(C)cc(/C=N/NC(=O)CC3(C)OCCO3)c2C)cc1	19%	-1%	-1%	-50%	1%	24µM*
Cc1cccc(CCNC(=O)c2ccc3c(c2)nc2n3CCCCC2)c1	·	·	·	·	·	4.8µM*
COc1ccccc1-c1noc(-c2ccco2)n1	?	3.5µM*	3.2µM*	13µM*	6.5µM*	11µM*
CCC(C)NC(=O)C1CCCN(c2nc(C)cc(OC)n2)C1 (stereo unspecified)	1%	1%	-5%	2%	-1%	0%
COC(=O)C1=NN(C(=O)c2ccccc2)C(C)(O)C1 (stereo unspecified)	0%	-2%	-1%	-8%	1%	4%
CCOC(=O)c1c(S(=O)(=O)N2CCC(C(=O)Nc3cccc(C#N)c3)CC2)c(C)n(C)c1C	·	·	·	·	·	-8%
COc1ccc(-n2c(=O)c3c4c(sc3n(Cc3cc(C)ccc3C)c2=O)CN(C(C)=O)CC4)c(OC)c1	·	·	·	18%	·	-7%
COc1ccc(NC(=O)CCCN2C(=O)CCn3nc(-c4cn(C)c5ccccc45)cc32)cc1	·	·	·	·	·	4%
N/C(=N\OC(=O)c1ccco1)c1cccc(Br)c1	23%	18%	18%	?	8.2µM*	6.7µM*
Cc1ccccc1C(=O)OCc1cc(=O)n2nc(-c3cccs3)sc2n1	·	·	·	·	·	-6%
COc1cc2ccc([C@H](C)NCC#N)cc2cc1OC	·	·	·	-7%[9.22 µM]	·	·
SMILES	p53 reactivation	NPC1 prom act	Rab9 promoter act	SMN2 splice enh	ELG1 genotox	FLuc counter
Cc1csc(NC(=O)c2ccc(COc3ccccc3)o2)n1	?	1µM*	?	·	1%	17µM*
Cc1ccc(NC(=O)CN2C(=O)CCc3cc(S(=O)(=O)N4CCCCC4)ccc32)cc1N(C)C	·	·	·	·	·	3%
C=CCNC(=O)/C=C/c1cccs1	4%	4%	-2%	13%	4%	-1%
COC(=O)c1sccc1NC(=O)Nc1ccccc1C	2%	-7%	-6%	·	12%	4%
CCOC(=O)c1sc(=NC(=O)COc2ccccc2)n(C)c1C	20%	?	3.2µM*	?	?	?
COC(=O)c1cnn(-c2cc(Oc3ccccc3)ncn2)c1N	?	?	2.5µM*	·	?	?
CC(C)N(Cc1nc(-c2ccccc2)no1)C(=O)C(C)(C)C	8%	1%	-4%	-6%	9%	4%
O=c1c(-c2nc3ccccc3s2)cccn1Cc1ccccc1	15%	1.8µM*	2.2µM*	?	7.3µM*	2.7µM*
Cc1cc(SCC(=O)c2ccccc2)nc2ccccc12	·	·	·	8%[9.22 µM]	·	·
O=C(Nc1ccc2c3c(cccc13)CC2)c1ccco1	?	20%	17%	·	?	17µM*
CCCC(C(=O)NCc1cccc(Cl)c1)N1Cc2ccccc2C1=O (stereo unspecified)	·	·	·	·	·	-1%
CCOc1ccc(NC(=O)CSc2nnc(CNC(=O)C34CC5CC(CC(C5)C3)C4)n2CC)cc1	·	·	·	-2%	·	-13%
Cc1ccc2oc(=O)n(CCCOc3ccc(Cl)cc3)c2c1	·	·	·	-19%	·	-13%
O=C(Cc1ccccc1)c1ccc2c(c1)OCCO2	1%	2.5µM*	2.8µM*	?	18µM*	8.5µM*
COc1ccc(-c2cn3ccccc3n2)cc1[N+](=O)[O-]	29%	4µM*	1.4µM*	11µM*	?	1.7µM*
CCC(CC)C(=O)N1CCc2cc(OC)c(OC)cc2C1COc1ccc2c(C)cc(=O)oc2c1 (stereo unspecified)	·	·	·	8%	·	3%
Cc1cc(-c2nc3ccccc3c(=O)o2)ccc1[N+](=O)[O-]	?	27%	16%	·	?	2.7µM*
C/C(=N\NC(=O)c1c(C)nc2ccccn12)c1ccc(C(C)(C)C)cc1	6%	-1%	0%	·	-16%	-2%
CCOC(=O)c1ccc(N/N=C/c2cc(Br)cc([N+](=O)[O-])c2O)cc1	0%	-3%	0%	-69%	-13%	1.2µM*
O=C1N=C(N2CCOCC2)S/C1=C1\C(=O)N(Cc2ccccc2)c2ccccc21	11%	2.8µM*	1.6µM*	27%	?	0.67µM*
CC(C)CC(=O)Nc1ccc2c(c1)oc1ccccc12	?	1µM*	1µM*	5.6µM*	19%	2.1µM*
Cc1cc2nc(N)sc2cc1C	·	·	·	?	·	9.5µM*
